This note sets out measurements from PubChem BioAssay.

Assay [1] can be described thus: small molecules captured by biotinylated probe aFSTL3 – biochemical, small-molecule microarray, fluorescence 635/667, stem cell growth factor project, primary screen (AID 1064).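 Also: measures binding of the biotinylated anti-FSTL3 antibody to printed compounds.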 Conditions: higher = more signal.
The nature of assay [2]: binders from COS7 lysate, DM2A8 probe, primary screen, torsin A project, cell lysate, small-molecule microarray, fluorescence 635/667 (AID 1065). Conditions: higher = more signal, COS7 lysate expressing mutant human TOR1A.
The nature of assay [3]: small molecules captured by biotinylated probe aFGF2 – biochemical, small-molecule microarray, fluorescence 635/667, stem cell growth factor project, primary screen (AID 1067).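 Also: measures binding of biotinylated aFGF2 protein to printed compounds on slides; z-score merges feature fluorescence and signal-to-noise across triplicate slides.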 The following applies: higher = more signal.
Assay [4] is described as follows: small molecules captured by biotinylated probe aFGF10 – biochemical, small-molecule microarray, fluorescence 635/667, stem cell growth factor project, primary screen (AID 1071).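 Also: score merges 667 nm spot intensity and signal to noise from triplicate slides.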 Conditions: higher = more signal.
For assay [5], the target named is Neurogenic locus notch homolog protein 2 (Homo sapiens) (UniProt Q04721). The assay is described as follows: small molecules binding Notch2 protein – biochemical, small-molecule microarray, 635 nm fluorescence, stem cell growth factors, primary screen (AID 1073). Conditions: higher = more signal.
Assay [6] deals with Pro-neuregulin-1, membrane-bound isoform (Homo sapiens) (UniProt Q02297). The assay is described as follows: small molecules binding neuregulin-1 protein – biochemical, small-molecule microarray, fluorescence 635/667, psychiatric disease protein project, primary screen (AID 1075).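 Also: score combines 667 nm spot fluorescence with signal to noise.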 Conditions: NRG1 binding, 635 nm fluorescence, higher = more signal.
In assay [7] the test system is Neuregulin-1 EGF-like domain. The assay is described as follows: small molecules binding NRG1 EGF domain – biochemical, small-molecule microarray, 635 nm fluorescence, primary screen (AID 1081).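 Also: binding of the protein to compounds printed on small-molecule microarray slides.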 The following applies: higher = more signal.
Assay [8] is described as follows: FRG1 expression reporter modulators in myotubes – cell-based, C2C12 myotubes, firefly/Renilla luciferase, luminescence, FRG1 inhibition for FSHD, primary screen (AID 1084). The following applies: FRG1 promoter luciferase, higher = more signal, called active from +8 up or from −8 down.
Assay [9] in a line: small molecules captured by biotinylated probe aFST – biochemical, small-molecule microarray, fluorescence 635/667, stem cell growth factor project, primary screen (AID 1086).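 Also: score merges 667 nm fluorescence with signal-to-noise of each printed compound spot.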 Conditions: higher = more signal.
The nature of assay [10]: binders of probe aHhip on microarray, primary screen, stem cell growth factor project, biochemical, small-molecule microarray, fluorescence 635/667 (AID 1087).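 Also: score merges spot fluorescence at 667nm with spot signal to noise ratio.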 The following applies: higher = more signal.

Calls of active or inactive are those of the source.

Pro-neuregulin-1, membrane-bound isoform (Homo sapiens), sequence (Q02297 whole entry, looked up, the tested form may be a part, canonical isoform): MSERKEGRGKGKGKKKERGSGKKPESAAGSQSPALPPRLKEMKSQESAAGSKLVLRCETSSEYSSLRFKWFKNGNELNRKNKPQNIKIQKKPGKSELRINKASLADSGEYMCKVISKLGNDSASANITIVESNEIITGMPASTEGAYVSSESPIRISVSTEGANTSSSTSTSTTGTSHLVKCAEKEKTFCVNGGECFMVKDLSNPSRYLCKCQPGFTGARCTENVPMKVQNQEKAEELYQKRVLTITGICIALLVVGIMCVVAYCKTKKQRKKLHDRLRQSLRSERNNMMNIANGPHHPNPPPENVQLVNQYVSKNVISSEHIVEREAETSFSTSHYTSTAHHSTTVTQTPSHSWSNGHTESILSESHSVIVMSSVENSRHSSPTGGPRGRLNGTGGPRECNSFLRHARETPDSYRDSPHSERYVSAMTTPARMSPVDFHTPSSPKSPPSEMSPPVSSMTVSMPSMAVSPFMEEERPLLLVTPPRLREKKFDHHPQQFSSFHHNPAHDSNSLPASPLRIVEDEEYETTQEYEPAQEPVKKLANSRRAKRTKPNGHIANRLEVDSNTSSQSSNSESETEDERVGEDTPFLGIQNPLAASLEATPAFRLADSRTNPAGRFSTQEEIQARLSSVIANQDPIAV
Neurogenic locus notch homolog protein 2 (Homo sapiens), sequence (Q04721 whole entry, looked up, canonical isoform): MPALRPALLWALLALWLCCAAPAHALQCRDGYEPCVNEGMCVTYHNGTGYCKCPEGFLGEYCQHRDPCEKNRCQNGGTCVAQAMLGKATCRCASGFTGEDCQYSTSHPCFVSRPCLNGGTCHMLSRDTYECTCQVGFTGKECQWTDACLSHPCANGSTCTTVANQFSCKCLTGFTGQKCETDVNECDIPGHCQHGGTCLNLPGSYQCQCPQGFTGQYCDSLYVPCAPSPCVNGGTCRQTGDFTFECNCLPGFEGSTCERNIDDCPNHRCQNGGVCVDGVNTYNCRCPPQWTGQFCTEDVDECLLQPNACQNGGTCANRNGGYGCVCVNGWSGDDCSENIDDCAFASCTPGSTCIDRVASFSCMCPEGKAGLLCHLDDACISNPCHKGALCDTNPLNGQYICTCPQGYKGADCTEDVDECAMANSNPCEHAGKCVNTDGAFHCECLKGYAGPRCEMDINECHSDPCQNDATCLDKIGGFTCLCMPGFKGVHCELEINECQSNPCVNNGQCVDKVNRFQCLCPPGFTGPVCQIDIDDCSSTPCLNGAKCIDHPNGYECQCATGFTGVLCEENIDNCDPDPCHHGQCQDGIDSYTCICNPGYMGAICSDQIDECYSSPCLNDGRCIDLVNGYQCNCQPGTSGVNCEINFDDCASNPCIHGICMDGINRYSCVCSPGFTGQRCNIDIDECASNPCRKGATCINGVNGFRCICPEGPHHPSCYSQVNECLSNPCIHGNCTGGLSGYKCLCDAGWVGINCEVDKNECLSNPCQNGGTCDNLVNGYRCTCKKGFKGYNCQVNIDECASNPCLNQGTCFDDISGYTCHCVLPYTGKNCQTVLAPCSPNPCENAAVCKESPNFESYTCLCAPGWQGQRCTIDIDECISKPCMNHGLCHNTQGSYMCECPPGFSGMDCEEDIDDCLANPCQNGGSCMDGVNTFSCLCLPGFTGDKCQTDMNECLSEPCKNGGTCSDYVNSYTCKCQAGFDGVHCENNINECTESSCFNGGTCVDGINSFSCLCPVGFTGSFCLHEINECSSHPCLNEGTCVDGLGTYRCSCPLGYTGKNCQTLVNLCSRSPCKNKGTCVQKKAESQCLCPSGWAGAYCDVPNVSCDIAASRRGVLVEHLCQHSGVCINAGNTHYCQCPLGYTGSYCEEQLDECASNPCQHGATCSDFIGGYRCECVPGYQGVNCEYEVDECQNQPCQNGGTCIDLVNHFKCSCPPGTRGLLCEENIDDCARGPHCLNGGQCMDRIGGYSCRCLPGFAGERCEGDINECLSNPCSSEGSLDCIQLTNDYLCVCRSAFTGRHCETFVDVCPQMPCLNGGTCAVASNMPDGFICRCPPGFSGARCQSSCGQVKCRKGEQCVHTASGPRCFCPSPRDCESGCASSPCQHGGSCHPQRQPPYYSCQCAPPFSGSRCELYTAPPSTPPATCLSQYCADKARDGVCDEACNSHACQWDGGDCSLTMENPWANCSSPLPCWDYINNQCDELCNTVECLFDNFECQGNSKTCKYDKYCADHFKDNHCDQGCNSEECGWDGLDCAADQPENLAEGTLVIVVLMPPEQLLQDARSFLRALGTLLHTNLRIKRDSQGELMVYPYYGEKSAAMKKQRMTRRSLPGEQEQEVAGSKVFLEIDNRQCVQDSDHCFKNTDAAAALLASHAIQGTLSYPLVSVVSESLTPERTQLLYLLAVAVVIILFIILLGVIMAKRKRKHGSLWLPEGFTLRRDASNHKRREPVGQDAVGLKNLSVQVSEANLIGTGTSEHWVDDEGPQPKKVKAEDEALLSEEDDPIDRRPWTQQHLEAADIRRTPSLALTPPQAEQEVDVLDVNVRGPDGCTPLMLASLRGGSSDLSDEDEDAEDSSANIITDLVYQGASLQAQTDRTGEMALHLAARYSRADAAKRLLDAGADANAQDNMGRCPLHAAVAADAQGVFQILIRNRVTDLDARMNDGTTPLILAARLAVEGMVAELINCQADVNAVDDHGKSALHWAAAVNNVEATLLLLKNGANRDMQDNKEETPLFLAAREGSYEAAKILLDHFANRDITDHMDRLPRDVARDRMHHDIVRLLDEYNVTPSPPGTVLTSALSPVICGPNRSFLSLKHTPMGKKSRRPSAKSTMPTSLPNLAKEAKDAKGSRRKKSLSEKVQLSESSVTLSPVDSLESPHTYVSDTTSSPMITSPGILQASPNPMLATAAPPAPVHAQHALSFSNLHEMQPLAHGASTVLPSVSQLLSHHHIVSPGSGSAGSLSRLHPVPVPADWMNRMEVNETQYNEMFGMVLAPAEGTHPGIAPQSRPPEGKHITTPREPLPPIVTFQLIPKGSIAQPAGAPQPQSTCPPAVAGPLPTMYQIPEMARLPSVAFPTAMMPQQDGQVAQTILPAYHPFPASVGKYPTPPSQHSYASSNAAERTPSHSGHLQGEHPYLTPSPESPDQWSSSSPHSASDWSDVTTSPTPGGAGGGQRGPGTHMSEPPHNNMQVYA

As to `CO[C@H]1COC(=O)[C@@H](Cc2ccccc2)NC(=O)[C@@H](C)COC(=O)CC=C[C@@H]1C`, the composite z-score in assay [1] is -0.533; in assay [2], 0.806; in assay [3], -0.142; in assay [4] it was -0.0799; in assay [5], -0.172; in [6] it was -0.923. In addition, the composite z-score was -0.294 in assay [7], -0.0629 in assay [9] and -0.0994 in assay [10]. Besides, in [8], the z-score was 0.0824 (inactive).
Take `Cc1ccc(N2C(=O)c3ccccc3[C@@H](C(=O)NCC(F)(F)F)[C@@H]2c2ccc(CO)cc2)nc1`: the composite z-score in [1] is 1.83; in assay [2], -1.33; in [3], -0.195; in assay [4] it was -1.11; in [5], -2.11; in [6], 1.15. Further, the results for the composite z-score in assay [7], in assay [9] and in assay [10] were 1.26, -0.869 and -0.539, respectively. The z-score in assay [8] is -0.307 (inactive).
As to `COCCOC(=O)N1C(=O)[C@@]2(c3cc(C#CCNC(N)=O)ccc31)[C@H](c1ccccc1OCCO)N1[C@H](c3ccccc3)[C@H](c3ccccc3)OC(=O)[C@H]1[C@@H]2C(=O)NC[C@H](O)c1ccccc1`, the composite z-score in [1] is -0.342; in [2] it was 1.27; in assay [3], -0.0083; in assay [4], 0.658; in assay [5], 0.472; in [6], 1.54. The composite z-score in assay [7] was 1.21; in [9] it was 0.512; in assay [10] it was -0.0672. Also, the z-score in [8] is -0.163 (inactive).
With `COc1ccc([Si](C)(C)[C@@H]2[C@@H](CCO)O[C@]3(C(=O)N(Cc4ccc(NC(=O)[C@H](C)O)cc4)c4ccccc43)[C@H]2C)cc1`, the composite z-score in assay [1] was 0.0169; in assay [2], 0.395; in [3], -0.0606; in assay [4], 0.585; in assay [5], 0.684; in assay [6] it was 1.05. Further, the composite z-score in [7] is 1.19; in assay [9], 0.152; in assay [10], -0.0618. Besides, the z-score in assay [8] is -4.16 (inactive).
On to `CC(C)[Si]1(C(C)C)O[C@@H](c2ccccc2)c2cc(C3CC3)nc(-c3ccc(Oc4ccccc4)cc3)c21`, for which the composite z-score in assay [1] is 0.0382; in assay [2], 0.0357; in assay [3] it was -0.119; in assay [4] it was -0.772; in assay [5], -0.304; in assay [6], -0.46. Moreover, the composite z-score in assay [7] is -0.985; in assay [9], -0.148; in assay [10], -0.0074. For the same molecule, the z-score in assay [8] was -0.895 (inactive).
On to `C=CCNC(=O)[C@H]1[C@@H]2C(=O)O[C@@H](c3ccccc3)[C@@H](c3ccccc3)N2[C@@H](c2ccccc2OCCO)[C@]12C(=O)N(C(=O)OCCOC)c1ccc(C#CCNC(N)=O)cc12`, for which the composite z-score is 0.173 in assay [1]; 0.912 in assay [2]; -0.0547 in [3]; 0.149 in assay [4]; 0.284 in assay [5]; 1.32 in [6]. Further, the results for the composite z-score in assay [7], in assay [9] and in [10] were 1.06, 0.428 and 0.0623, respectively. Moreover, the z-score in assay [8] is -1.53 (inactive).
As for `C[C@@H]1CC[C@H]2C(=O)N3CCC[C@H]3C(=O)N2[C@H]1c1ccc(Br)cc1`, the composite z-score in assay [1] was -0.162; in assay [2], 0.0769; in assay [3], -0.11; in assay [4], -0.121; in assay [5], -0.829; in [6], -0.267. In addition, the composite z-score in assay [7] was 0.0421; in [9], -0.0423; in [10], 0.0274. In addition, the z-score in assay [8] is -0.228 (inactive).
Regarding `COC(=O)c1c(CC[C@@H](CO)NC(=O)N[C@H](Cn2cc(-c3cncn3C)nn2)C(C)C)oc(C(C)=O)c1C(=O)OC`, the composite z-score in assay [1] is -0.151; in assay [2], 0.874; in [3], -0.043; in assay [4], 0.66; in assay [5], 0.193; in assay [6], 0.692. The composite z-score in assay [7] is 1.09; in [9], -0.201; in assay [10], -0.261. Moreover, the z-score in assay [8] was 0.0938 (inactive).
Regarding `CC(=O)NCCCC[C@@H]1NC(=O)[C@@H]2C[C@H](C(=O)NCCCCCNC(=O)CS)[C@H](c3ccc(O)cc3)N2C1=O`, the composite z-score was 0.123 in [1]; -0.383 in [2]; -0.226 in assay [3]; -1.38 in assay [4]; -0.83 in assay [5]; 0.0942 in assay [6]. Further, the composite z-score in assay [7] was 1.15; in [9], -0.735; in assay [10], -0.388. Further, in assay [8], the z-score was -1.14 (inactive).
Regarding `C=C(C(=O)CC[C@H](OC(=O)c1ccccc1-c1ccccc1C(=O)O)c1ccc(CO)o1)C(C)C`, the composite z-score in assay [1] was -0.547; in assay [2] it was -0.113; in [3], -0.0974; in assay [4] it was 0.959; in [5] it was -0.0673; in assay [6], 1.25. Further, the composite z-score was 1.33 in assay [7], 0.0357 in assay [9] and -0.0645 in [10]. Also, the z-score in assay [8] is 0.112 (inactive).
For the molecule `CN1C2C=C(c3ccc(CO)cc3)C(C3C(=O)N(C(N)=O)C(=O)C32)C1c1cccs1` (stereo not given), the composite z-score was 0.631 in [1]; 0.056 in assay [2]; -0.0566 in [3]; 0.0657 in [4]; -0.458 in [5]; 0.839 in assay [6]. For the same molecule, the composite z-score in [7] is 1.27; in [9] it was -0.221; in assay [10], -0.0645. In addition, the z-score in assay [8] was 1.02 (inactive).
`Cc1ccccc1C(O)C1C=CC2C(=O)N(c3ccccc3)C(=O)C2N1Nc1ccc(C#N)cc1` (stereo not given): the composite z-score was found to be 0.834 in [1]; 1.46 in assay [2]; 0.429 in assay [3]; 1.15 in [4]; 1.63 in assay [5]; 1.91 in [6]. Also, the composite z-score in [7] was 1.25; in assay [9], 1.96; in [10] it was -0.111. For the same molecule, the z-score in assay [8] is -1.25 (inactive).
Turning to `NC(=O)NCC#Cc1ccc2c(c1)[C@]1(C(=O)N2)[C@H](C(N)=O)[C@H]2C(=O)O[C@H](c3ccccc3)[C@H](c3ccccc3)N2[C@@H]1c1ccccc1OCCO`, the composite z-score in assay [1] stood at 0.163; in [2] it was 0.494; in assay [3], 0.0143; in assay [4], 0.0467; in [5] it was 0.335; in assay [6], 0.221. Further, the composite z-score was -0.0706 in assay [7], 0.597 in assay [9] and -0.0645 in [10]. The z-score in assay [8] is -0.317 (inactive).
`COC(=O)Cn1c(C(=O)N2CCCC2)cc2c1C[C@H]1CN(C(=O)c3ccccc3)[C@@](Cc3ccc(OC)cc3)(C(=O)OC)[C@@H]21`: the composite z-score in [1] was 0.666; in assay [2], -0.157; in assay [3], 0.236; in [4], 0.495; in [5], 1.68; in [6] it was 1.8. The composite z-score was found to be 1.27 in assay [7], 1.7 in [9] and 0.151 in [10]. Also, the z-score in assay [8] is 0.0502 (inactive).
On to `N#Cc1ccc(NN2C(C(O)c3ccc(I)cc3)C=CC3C(=O)N(c4ccccc4)C(=O)C32)cc1` (stereo not given), for which the composite z-score in [1] is 0.0909; in assay [2], -0.0384; in assay [3], 0.105; in [4], 0.587; in assay [5], 1.32; in assay [6], 1.76. The composite z-score in assay [7] amounted to 1.28; in assay [9], 0.857; in assay [10], 0.0854. The z-score in assay [8] is -2.73 (inactive).
